Results filed as inconclusive are left out. Active and inactive are the calls of the source. Unless noted, calls come from the whole dose curve; as a rule, active = well fitted curve in the direction sought with a large enough effect in the repeat runs; inconclusive = weak or mixed curves; inactive = no such curve, though single readings can be large; an effect the other way counts as inactive or inconclusive.
Tests used:
[1] = qHTS assay to identify small molecule antagonists of the estrogen related receptor (ERR) signaling pathway - cell viability counter screen (AID 1224818); note: potency is the fitted concentration of half-maximal effect;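 note: viability measured after 17.5 h of compound exposure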
Summary of the method: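 ERR reporter cells plated 6 h at 37 C/5% CO2, then compounds in DMSO pin-transferred and incubated 17.5 h at 37 C. Viability read as CellTiter-Fluor fluorescence after 30 min at 37 C.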

[2] = qHTS assay to identify small molecule antagonists of the estrogen related receptor (ERR) signaling pathway (AID 1224819; note: nearly all actives have a fitted effect of over 50% in size; note: potency is the fitted concentration of half-maximal effect)
Summary of the method: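 ERR reporter cells were plated at 2,000 cells/well and left 6 h at 37 C/5% CO2 before pin-tool transfer of compounds in DMSO. After 18 h at 37 C, One-Glo was added and luminescence was read 30 min later at room temperature.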

[3] = qHTS assay to identify small molecule agonists of the estrogen related receptor (ERR) signaling pathway (AID 1224820)
Summary of the method: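 ERR reporter cells (NTP line) plated 2,000/well, incubated 6 h at 37 C/5% CO2, then pinned with compounds in DMSO and held 18 h at 37 C. One-Glo added; luminescence read after 30 min at room temperature.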

[4] = tested on: estrogen-related receptor alpha (ERRalpha) with PGC-1alpha coactivator, human; test: qHTS assay to identify small molecule antagonists of the estrogen related receptor signaling pathway with the pleiotropic PPARgamma coactivator (PGC) (AID 1224821; calls by dose curve; note: nearly all actives have a fitted effect of over 50% in size; note: potency is the fitted concentration of half-maximal effect)
Summary of the method: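 Cells engineered for PGC/ERR signalling (line from NTP) were plated 6 h at 37 C/5% CO2, then exposed to DMSO-dissolved compound for 18 h at 37 C. Luciferase activity was read by One-Glo luminescence after 30 min at room temperature.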

[5] = qHTS assay to identify small molecule antagonists of the estrogen related receptor signaling pathway with the pleiotropic PPARgamma coactivator (PGC) cell viability counter screen (AID 1224822; note: potency is the fitted concentration of half-maximal effect)
Summary of the method: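 PGC/ERR cells were seeded at 2,000 cells/well, rested 6 h at 37 C/5% CO2, then given compounds in DMSO by pin tool and incubated 17.5 h at 37 C. Viability came from CellTiter-Fluor fluorescence after 30 min.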

[6] = qHTS assay to identify small molecule agonists of the estrogen related receptor signaling pathway with the pleiotropic PPARgamma coactivator (PGC) (AID 1224823)
Summary of the method: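 PGC/ERR reporter cells were seeded, rested 6 h at 37 C/5% CO2, then exposed to compounds in DMSO by pin transfer for 18 h at 37 C. Luciferase activity was read as luminescence after One-Glo reagent and 30 min at room temperature.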

Measured: Potency

CCCn1c(=O)[nH]c(=O)c2[nH]cnc21
inactive: all assays above

NS(=O)(=O)c1ccc(-n2nc(C(F)(F)F)cc2-c2ccc(Cl)cc2)cc1
inactive: all assays above

CCOC(=O)C12CC1/C(=N/O)c1ccccc1O2 (stereo not given)
inactive: all assays above

CC1(C)CCC2=C(O1)c1ccccc1C(=O)C2=O
active: [1] 16.8 µM | [2] 9.44 µM | [4] 13.3 µM | [5] 18.8 µM
inactive: [3] | [6]

N[C@H](C(=O)O)c1cc(O)cc(O)c1
inactive: all assays above

O=S(=O)(c1cccc2c(Cl)cccc12)N1CCCNCC1
inactive: all assays above

O=c1onc2n1-c1cc(Br)ccc1OC2
inactive: all assays above

CC(=O)NNC(=O)N1Cc2ccccc2Oc2ccc(Cl)cc21
inactive: all assays above

CCCCCCCC/C=C\CCCCCCCC(=O)NCCO
inactive: all assays above

S=C(Nc1ccccc1)Nc1nccs1
active: [4] 0.81 µM | [5] 0.335 µM
inactive: all other assays above

Nc1ncnc2c1nc(Br)n2C1OC2COP(=O)(O)O[C@@H]2C1O (stereo not given in full)
inactive: all assays above

S=C(S)OC1CC2CC1C1CCCC21 (stereo not given)
inactive: all assays above

CSc1nc(N)c2ncn([C@@H]3O[C@H](COP(=O)(O)OP(=O)(O)O)C(O)[C@H]3O)c2n1 (stereo not given in full)
inactive: all assays above

O=c1cc(-c2ccccc2)oc2c(O)c(O)ccc12
inactive: all assays above

CC(=O)N[C@@H](Cc1c[nH]c2ccccc12)C(=O)OCc1cc(C(F)(F)F)cc(C(F)(F)F)c1
inactive: all assays above

From PubChem BioAssay (Tox21)
